This note sets out measurements from ChEMBL document CHEMBL3433997, “St. Jude Leishmania screening dataset” (2016).

In the first assay the target is Hexose transporter 1 (Plasmodium falciparum) (UniProt O97467). The assay can be described thus: ST_JUDE_LEISH: Cytotoxicity at 2uM final concentration against transgenic Leishmania Mexicana promastigotes LmPfHT that are glucose transport deficient and complemented with the Plasmodium falciparum hexose transporter. Activity is measured by DNA content using SYBR green in vitro. The assay is classed as functional.
Usually inhibition stands for the drop in the measured response relative to a control, in per cent. On to `Cc1cc2c3c(N)nc(N)nc3ccc2n1C`, for which the inhibition came out at 10.4%.
With `O=c1cc(NCCC(CNCc2ccoc2)NCc2cc(Br)cc(Br)c2)[nH]c2ccccc12` (stereo unspecified), the inhibition worked out at 6.66%.
The same measure, in the same setting: the value for `CCCCN(CCCC)C(=N)c1cccc2c1CCCC2` was 3.35%; that for `Cc1cc(N[C@@H](Cc2ccccc2)C(=O)NC2CCCC2)nc(NCCc2ccc(F)cc2)n1` was 5.18%.
On the same count and under the same terms, the value for `CCN(CC)CCN(Cc1ccc(-c2ccc(C(F)(F)F)cc2)cc1)C(=O)Cn1c(CCc2cccc(F)c2F)nc(=O)c2ccccc21` was 0.95%; that for `CSc1ccc(C=CC(=O)NC(=O)c2ccccc2O)cc1` was 2.44%.
Same read-out and setting: the value for `CCc1cc(Br)c(CNCCCNc2cc(=O)c3ccccc3[nH]2)s1` was -0.52%.

In another assay the target is Glucose transporter (Leishmania mexicana) (UniProt O61059). The assay can be described thus: ST_JUDE_LEISH: Cytotoxicity at 2uM final concentration against transgenic Leishmania Mexicana promastigotes LmGT2 that are glucose transport deficient and complemented with the L. Mexicana glucose transporter 2. Activity is measured by DNA content using SYBR green in vitro. The class given is functional.
As for `Cc1sc(C)c(CNCCCNc2cc(=O)c3ccccc3[nH]2)c1Br`, the inhibition was -3.4%.
Still for that read-out and setting: as for `C=CCC(C(=O)Nc1ccnc2ccc(OC)cc12)C1CCN(CCCCCCC)CC1` (stereo unspecified), the figure is 0.87%; as for `CCCCCCCN1CC[C@@H](CCCc2ccnc3ccc(OC)cc23)[C@@H](CNC)C1`, -0.87%.
On to `COc1cc2c(cc1C(F)(F)F)N(C(=O)Nc1cc(F)c(F)c(-c3cccnc3)c1)CC2`, for which the inhibition is -4.39%.
The same measure, in the same setting: the value for `O=C(Nc1cc(Cl)ccc1O)c1cnn2c(C(F)(F)F)cc(-c3cccs3)nc12` was 3.63%; that for `O=C(Nc1ccc(Oc2ccccc2)cc1)N(Cc1ccc(-c2ccc(CN3CCNCC3)cc2)cc1)C1CCN(Cc2ccccc2)CC1` was -0.33%; that for `CNC(=O)c1cc(F)c(F)cc1Nc1nc(Nc2cccc(CS(C)(=O)=O)c2)ncc1Cl` was 2.49%.
Still for that read-out and setting: as for `COc1ccccc1C1CC(c2ccccc2)=NN1C(=O)c1ccccc1` (stereo unspecified), the figure is -0.28%; as for `Cc1nc(-c2ccc(-c3ccc(NC(=O)Nc4ccc(I)c(OCCN(C)C)c4)cc3)c(C)c2)no1`, 3.02%.
Still for that read-out and setting: the value for `Cc1cc(NCCc2ccccc2)nc(N/C(=N/CC(=O)OC(C)(C)C)Nc2ccc(C(F)(F)F)cc2)n1` was 2.34%; that for `Oc1c(C=Nn2cnnc2)sc2ccccc12` was 11.2%; that for `CC(C)c1ccc(NC(=O)c2ccc(C(=O)NC3CCN(CC4CCCCC4)C3)cc2)cc1` (stereo unspecified) was 3.15%.
As to `NC(=O)c1cccc(Nc2nccc(Nc3ccc(Oc4c(Cl)cccc4Cl)c(Cl)c3)n2)c1`, the inhibition is 2.92%.
Consider `Cc1cc(N[C@@H](Cc2ccccc2)C(=O)Nc2ccccc2)nc(NCCc2ccc(F)cc2)n1`, for which the inhibition was 1.86%.
For the compound `O=C(NCc1ccc(F)cc1)c1ccc(N2CCN(c3ccncc3)CC2)cn1`, the inhibition was 1.79%.
`O=C(C=Cc1ccc(Cl)c(Cl)c1)NCCCCCN1CCC(CCCNS(=O)(=O)c2ccc(F)cc2)CC1`: the inhibition is -0.43%.
The same measure, in the same setting: as for `CN(C)CCC1CCCc2ccc(NC(=O)Nc3ccc(-c4ccncc4)c4ccccc34)cc21` (stereo unspecified), the figure is -0.88%.
As for `O=C(Nc1ccc([N+](=O)[O-])cc1)Nc1cc(OCC(F)(F)F)cc(OCC(F)(F)F)c1`, the inhibition turned out to be 4.56%.
On the same count and under the same terms, the value for `Cc1ccc(Nc2nccc(NCC(O)c3ccc(C(F)(F)F)cc3)n2)cc1` (stereo unspecified) was 3.67%; that for `Cc1ccc2[nH]c(C)cc(=NN=CC=Cc3ccccc3)c2c1` was -6.67%.
Still for that read-out and setting: as for `COc1ccc(C(=O)N2CCC3(CC2)C(=O)N(CC(=O)NCC2CCCCC2)CN3c2ccccc2)c(OC)c1`, the figure is 3.99%.
Still for that read-out and setting: the value for `CNC(=O)Cc1ccc(C(=O)Nc2cccc(-c3csc(-c4nc5ccccc5[nH]4)c3)c2)cc1` was 1.68%; that for `CCCC1N=C(N)N=C(N)N1c1ccc(C)c(C)c1` (stereo unspecified) was -2.79%; that for `CC(C)CCN1CCCN(Cc2ccc(C(=O)Nc3ccc(C(C)(C)C)cc3)cc2)CC1` was 1.41%.
As to `O=C(NC(=O)c1ccccc1O)c1ccccc1O`, the inhibition came out at 0.89%.
The same measure, in the same setting: the value for `COc1ccc(CNC2CCN(C)CC2)cc1-c1ccc(S(=O)(=O)NCc2ccccc2)cc1` was 5.02%; that for `O=C(Nc1cccc(C(F)(F)F)c1)c1cccc(S(=O)(=O)NCC2CCCN(Cc3ccccc3)C2)c1` (stereo unspecified) was 1.71%.
On the same count and under the same terms, the value for `COc1cc(Nc2ccc3cc(S(=O)(=O)N4CCCCC4C)ccc3n2)cc(OC)c1OC` (stereo unspecified) was 0.58%.
On the same count and under the same terms, as for `CN1CCN(CC(=O)Nc2cccc(-c3ccc(-c4nc5cc(C(F)(F)F)ccc5[nH]4)cc3)c2)CC1`, the figure is 1.35%; as for `CC(C)C[C@H](NC(=O)c1ccc(OCCN2CCOCC2)cc1)C(=O)N[C@H](/C=N/N1CCN(C)C1=O)CCc1ccccc1`, 3.85%; as for `O=C(NC(=O)c1ccccc1)NC1CCN(c2ccnc3cc(Cl)ccc23)C1` (stereo unspecified), 0.92%.
On to `CCCN(c1ccc(C(F)(F)F)cc1[N+](=O)[O-])S(=O)(=O)C(c1ccccc1)c1ccc(C(F)(F)F)cc1[N+](=O)[O-]` (stereo unspecified), for which the inhibition was -1.01%.
On the same count and under the same terms, the value for `Cc1cc2c3c(N)nc(N)nc3ccc2n1C` was 5.15%; that for `O=c1cc(NCCC(CNCc2ccoc2)NCc2cc(Br)cc(Br)c2)[nH]c2ccccc12` (stereo unspecified) was 9.4%; that for `CCCCN(CCCC)C(=N)c1cccc2c1CCCC2` was 2.45%.
Still for that read-out and setting: as for `Cc1cc(N[C@@H](Cc2ccccc2)C(=O)NC2CCCC2)nc(NCCc2ccc(F)cc2)n1`, the figure is -0.53%; as for `CCN(CC)CCN(Cc1ccc(-c2ccc(C(F)(F)F)cc2)cc1)C(=O)Cn1c(CCc2cccc(F)c2F)nc(=O)c2ccccc21`, 1.67%; as for `CSc1ccc(C=CC(=O)NC(=O)c2ccccc2O)cc1`, 1.41%.
With `CCc1cc(Br)c(CNCCCNc2cc(=O)c3ccccc3[nH]2)s1`, the inhibition was -2.7%.
